FBPA Giardia inh: inhibitors of Giardia lamblia fructose-1,6-bisphosphate aldolase; Potency, µM (doses to about 59.6 µM), for inactives: at the highest dose activity, negative = inhibition, usual class: inhibitors; purified Giardia FBPA; 0.71% of 290,000 active; A8B2U2; further: potency means the concentration at half of the fitted maximal effect; nearly all actives have a fitted effect of over 55% in size
Target sequence (A8B2U2 whole entry, looked up): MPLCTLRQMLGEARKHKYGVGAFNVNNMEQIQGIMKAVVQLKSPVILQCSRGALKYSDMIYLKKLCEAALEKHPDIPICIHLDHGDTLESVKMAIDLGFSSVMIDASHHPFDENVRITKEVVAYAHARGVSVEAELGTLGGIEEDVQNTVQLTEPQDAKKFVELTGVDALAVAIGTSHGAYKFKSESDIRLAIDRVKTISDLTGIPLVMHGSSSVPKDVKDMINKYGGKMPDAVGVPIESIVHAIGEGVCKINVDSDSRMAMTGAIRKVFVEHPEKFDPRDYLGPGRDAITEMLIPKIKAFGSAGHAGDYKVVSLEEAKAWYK
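Giardia FBPA (40 nM reagent) was preincubated 10 min at RT with compound (up to 57.5 uM final), then substrate plus GAPDH/TPI/NAD/arsenate coupling system with diaphorase/resazurin was added; resorufin fluorescence (525/598 nm) was read after 20 min.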
HCMV inh: human cytomegalovirus inhibition | HFF cells, HCMV-luciferase reporter, 72 h; hits give low values | activity change, negative = inhibition, % at 57.5 µM | 4.5% of 410,000 active | AID 1259415; in the data active means activity change below about -60%; inconclusive means no clear call, values can overlap the other calls; inactive means above about -39%
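Inhibition of viral replication was scored as loss of reporter luminescence in HFFs infected with HCMV-luciferase (MOI 1 PFU/cell) for 72 h; compounds tested at 2 doses, normalized to buffer and Salinomycin controls.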
MARV entry inh: blocks Marburg virus binding to or entry into cells; Marburg virus pseudotyped entry inhibition, cell reporter; Potency, µM (series often up to 37.8 µM), inactives show at the highest dose activity change, negative = inhibition, actives largely listed as inhibitors; AID 540276; 1.8% of 300,000 active; calls by dose curve; tested in HEK293 cells; further: potency means the concentration at half of the fitted maximal effect
FMDV antiviral: foot and mouth disease virus antiviral activity. FMDV antiviral cell-based qHTS. AID 1159524. 1.2% of 410,000 active. Potency, µM (highest dose often 57.9 µM), inactives show at the highest dose activity change, negative = inhibition, hits mostly inhibitors; calls by dose curve; tested in HEK293T cells; further: read-out not given here; potency means the concentration at half of the fitted maximal effect; nearly all actives have a fitted effect of over 45% in size
HCV inh: HCV inhibition; Potency, µM (series often up to 41.8 µM), without a hit: top-dose activity change, negative = inhibition, usual class: inhibitors; Huh7.5.1 HCVcc-Cre infection, luciferase reporter, 44 h; 3.4% of 340,000 active; further: potency means the concentration at half of the fitted maximal effect
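A cell-based infection assay in which seeded cells (1,000 per well) receive test compound after 4 h, are inoculated with HCVcc-Cre at approximately 0.5 moi, and are incubated 44 h before luminescence detection.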
Lassa entry inh: blocks Lassa virus binding to or entry into cells; Potency, µM (highest dose often 37.9 µM), without a hit: at the top dose activity change, negative = inhibition, actives largely listed as inhibitors; AID 540256; 1.2% of 300,000 active; Lassa virus pseudotype entry inhibition, cell reporter; calls by dose curve; tested in HEK293 cells; further: potency means the concentration at half of the fitted maximal effect; nearly all actives have a fitted effect of over 50% in size
* = called active by the depositor; ? = inconclusive; / = not tested or not shown; [ ] = another dose, or the depositor's remark. An excerpt weighted towards active compounds, which were near 8.3% of everything screened. Unless noted, the call rests on the fitted dose curve; in most records, active means well fitted curve in the direction sought with a large enough effect; inconclusive means small, poorly fitted or top-dose-only effect, or another doubt; inactive means no such curve, though single readings can be large; an effect the other way counts as inactive or inconclusive. On the % scale 0 is the no-effect control and ±100 the full control effect.

SMILES	FBPA Giardia inh	HCMV inh	MARV entry inh	FMDV antiviral	HCV inh	Lassa entry inh
COc1ccc(Cl)cc1NC(=O)c1cnc2sc(N3CCOCC3)nn2c1=O	/	31.9	/	-13.2%	/	25.9%[46.1 µM]
O=C(c1ccc(Cl)c([N+](=O)[O-])c1)N(Cc1ccc(Cl)cc1)C1CCS(=O)(=O)C1 (centres undefined)	-1.1%	-60.1*	?	12.5%	?	-12.3%
O=C(O)c1cccc(N2CCCCS2(=O)=O)c1	6.0%	-99.8*	-0.8%	-10.8%	12.3%	6.5%
CCOC(=O)c1c(-c2ccccc2)oc2ccc(N(C(C)=O)S(=O)(=O)c3cc(C)ccc3C)cc12	/	-106.0*	-11.9%[46.1 µM]	10.7%	/	-10.8%[46.1 µM]
COc1cc(/C=N/OCC(=O)Nc2ccc(OC(F)F)cc2)ccc1OCc1ccccc1	-3.8%	12.4	7.08µM*	0.3%	?	?
C=CCOC(=O)C1=C(C)Nc2ncnn2C1c1cc(Br)ccc1F (centres undefined)	-9.6%	-28.3	?	12.6µM*	-24.8%	-26.3%
COc1ccc(C2C=C(C34CC5CC(CC(C5)C3)C4)NC(=S)N2)cc1 (centres undefined)	6.0%	-22.3	14.6µM*	-16.7%	-16.3%	?
O=c1cc2oc3cc(O)c(O)cc3c(-c3ccccc3[N+](=O)[O-])c-2cc1O	?	-64.0*	/	?	?	/
Cc1cccc(N2CCN(c3c4c(nc5nncn35)CCC4)CC2)c1C	/	?	-5.9%[46.1 µM]	-12.8%	/	17.3%[46.1 µM]
Cc1ccc(C(=O)n2c(-c3ccccc3)cnc2SCC(=O)Nc2ccccc2)cc1	3.7%	-74.3*	?	0.3%	-5.5%	0.5%
O=C(NCCCN1CCCCC1)c1cc(Sc2ccc(Cl)cc2)nc2ccccc12	/	-70.7*	/	-16.9%	/	18.6%[46.1 µM]
Cc1cc(C)cc(NC(=S)/C(=C(\[O-])c2ccc(Cl)cc2Cl)[n+]2ccccc2)c1	-4.1%	5.2	/	8.8%	-6.4%	/
COc1ccc(C(=O)C(CN2CCCC2)c2ccccc2)cc1 (centres undefined)	-3.9%	-94.8*	?	15.8µM*	?	?
O=C(c1ccc(F)cc1)N1CC(=O)N2[C@@H](CO)[C@@H](c3ccc(Br)cc3)[C@@H]2C1	/	-1.1	/	/	/	/
C=CC[C@@H]1C=C[C@H](ON=C2c3cc(OC)ccc3O[C@H](c3cccc(OC)c3)[C@@H]2O)[C@H](CO)O1	/	/	-4.8%[14.2 µM]	/	/	/
COc1cc(OC)c(NS(=O)(=O)c2cc3c(cc2C)N(C(C)=O)CCO3)cc1Cl	/	-7.8	/	57.4%	/	?
CCc1ccc(Oc2c(C(F)(F)F)oc3c(CN4CCN(C)CC4)c(O)ccc3c2=O)cc1	/	-27.2	1.5%[46.1 µM]	0.0%	/	-13.7%[46.1 µM]
Cc1cc(C(=O)Nc2ccccc2N2CCOCC2)no1	/	0.0	/	-17.9%	0.4%	/
Cc1ccccc1-c1nnc(SCC(=O)Nc2ccc3c(c2)OCCO3)n1N	-2.3%	54.5	25.7%	-2.8%	6.5%	1.4%
O=C(NN=C1C[C@@H](O)[C@H](O)[C@H]2[C@@H]3C(=O)N(C[C@@H]4CCCO4)C(=O)[C@@H]3CC[C@H]12)OCc1ccccc1	/	/	?	/	/	1.7%[14.3 µM]
COc1ccc(N(CC(=O)Nc2cccc(Cl)c2C)S(=O)(=O)c2c(C)nn(C)c2C)cc1	/	-14.1	-13.0%[46.1 µM]	-18.0%	/	-11.9%[46.1 µM]
CCOC(=O)c1ccc(NC(=O)CCc2nc(-c3ccccc3Cl)no2)cc1	-2.7%	-32.8	?	-8.6%	11.2µM*	?
O=c1c2ccccc2cnn1CCOc1ccccc1	-1.6%	-87.5*	2.06µM*	10µM*	24.3%	0.282µM*
Cc1ccc(Nc2ncc(C(=O)NCCCN3CCN(C)CC3)c3ccccc23)cc1Cl	-6.9%	-19.1	?	-29.1%	10µM*	?
CCc1ccc(NC(=O)CSC2=Nc3ccccc3C3=NC(CC(=O)NCc4ccc5c(c4)OCO5)C(=O)N23)cc1 (centres undefined)	/	50.6	/	27.2%	/	11.8%[46.1 µM]
SMILES	FBPA Giardia inh	HCMV inh	MARV entry inh	FMDV antiviral	HCV inh	Lassa entry inh
COc1ccc2cc3cc(C(=O)NC4CC4)sc3nc2c1	13.2%	61.5	/	15.8µM*	11.5%	/
COc1cc(CN2CCOc3ccc(CN4CCC(O)(c5cccnc5)CC4)cc3C2)cc(OC)c1	/	/	/	4.7%	/	/
N#C/C(=N\Nc1cccc([N+](=O)[O-])c1)C(=O)c1ccc(Br)cc1	4.1%	-101.0*	?	?	10µM*	/
Cc1cccc(N(Cc2cc(=O)[nH]c3ccccc23)C(=O)CCl)c1	0.3%	-95.9*	/	20µM*	?	/
Cc1ccc(CNc2nc(CN3CCN(C=O)CC3)nc3ccccc23)o1	/	/	/	-3.0%	/	/
O=C(c1ccc(S(=O)(=O)N2CCCCC2)cc1)N1CCN(CCN2C(=O)c3cccc4cccc(c34)C2=O)CC1	0.0%	?	?	15.8µM*	?	4.4%
CC(/C=N/Nc1nnc(C)c(=O)[nH]1)=C\c1ccccc1	-5.3%	-7.1	?	/	14.6%	?
C=C(C(C)=O)C(O)c1ccc(C(F)(F)F)cc1 (centres undefined)	0.1%	/	-12.9%[14.2 µM]	/	/	/
Cc1nnsc1C(=O)N/N=C/c1ccc(OC(F)(F)F)cc1	4.1%	-60.5*	4.0%[46.1 µM]	22.4%	5.7%	?
Cc1cc(C)cc(NC(=O)CSc2nncn3c2cc2occc23)c1	/	?	/	-13.7%	/	9.0%[46.1 µM]
Cc1cccc(NC(c2ccc(O)cc2)c2ccc3ccc(C)nc3c2O)n1 (centres undefined)	-15.1%	-36.2	-1.7%	-12.7%	?	20.6µM*
CCOc1ccccc1NC(=O)c1ccc(NC(=O)C2CCCO2)cc1 (centres undefined)	-9.0%	?	3.4%[46.1 µM]	12.9%	11.2µM*	/
Cc1ccc(C=Nc2ccc(N(C)C)cc2)o1	?	-75.7*	37.8%	-16.6%	2.7%	?
Cc1nnc(SCC(=O)Nc2nccs2)o1	/	-61.3*	31.4%[46.1 µM]	18.5%	10.5%	2.0%[46.1 µM]

High-throughput results: PubChem, National Center for Advancing Translational Sciences (NCATS)
